Screens (PubChem)
TDP1 inh: qHTS Assay for Inhibitors of Tyrosyl-DNA Phosphodiesterase (TDP1). Potency, µM (series often up to 130 µM), without a hit: top-dose activity change, negative = inhibition, most hits filed as inhibitors. Tyrosyl-DNA phosphodiesterase 1 (Homo sapiens), Q9NUW8. 350,000 compounds, 0.28% hits. AID 485290, 2010. recombinant TDP1, AlphaScreen DNA substrate cleavage; further: potency means the concentration at half of the fitted maximal effect; on the % scale 0 is the no-effect control and ±100 the full control effect; nearly all actives have a fitted effect of over 40% in size
Target sequence (Q9NUW8 whole entry, looked up): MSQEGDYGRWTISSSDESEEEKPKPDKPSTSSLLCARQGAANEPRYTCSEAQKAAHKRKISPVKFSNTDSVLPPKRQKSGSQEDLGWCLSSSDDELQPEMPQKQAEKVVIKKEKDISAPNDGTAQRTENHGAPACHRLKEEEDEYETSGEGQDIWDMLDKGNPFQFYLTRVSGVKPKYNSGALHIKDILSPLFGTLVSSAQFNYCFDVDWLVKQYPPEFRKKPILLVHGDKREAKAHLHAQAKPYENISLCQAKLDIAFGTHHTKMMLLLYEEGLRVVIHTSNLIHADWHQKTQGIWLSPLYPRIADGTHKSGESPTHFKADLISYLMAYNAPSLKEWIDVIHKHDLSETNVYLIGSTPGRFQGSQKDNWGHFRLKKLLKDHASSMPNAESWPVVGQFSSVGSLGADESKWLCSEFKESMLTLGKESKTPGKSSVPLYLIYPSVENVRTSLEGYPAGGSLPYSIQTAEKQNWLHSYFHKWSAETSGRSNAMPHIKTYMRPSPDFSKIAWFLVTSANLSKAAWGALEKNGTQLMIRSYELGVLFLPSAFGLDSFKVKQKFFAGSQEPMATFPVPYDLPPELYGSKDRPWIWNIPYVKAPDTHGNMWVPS
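Here, a 5' biotin and 3' phosphotyrosine-FITC DNA oligonucleotide reports Tdp1 activity: intact substrate bridges AlphaScreen beads, while cleavage leaves a 3' phosphate and drops signal. All incubations at room temperature.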
TGFb SMAD3 inh: qHTS for Inhibitors of TGF-b; HepG2 CAGA-GFP TGF-b/SMAD3 reporter, GFP fluorescence, 18 h; TGF-beta stimulated, 500 pg/mL final; Potency, µM (doses to about 46.1 µM), without a hit: top-dose activity, negative = inhibition, most hits filed as inhibitors; 410,000 compounds, 1.2% hits; AID 588855, 2011; further: potency means the concentration at half of the fitted maximal effect; on the % scale 0 is the no-effect control and ±100 the full control effect; nearly all actives have a fitted effect of over 65% in size
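HEPG2 CAGA-GFP reporter cells (1000/well, DMEM with 1% FBS) received compounds, then recombinant TGF-beta at 500 pg/mL final for 18 hours at 37 degrees C. Per-cell GFP summed per well was normalised to unstimulated and stimulated DMSO controls before curve fitting.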
IL-1B inflam inh: qHTS for Inhibitors of Inflammasome Signaling: IL-1-beta AlphaLISA Primary Screen; 360,000 compounds, 4.7% hits; AID 743279, 2014; THP-1 LPS/ATP IL-1B secretion, AlphaLISA, 16 h; hits give low values; activity change, % at 57.5 µM; in the data active means activity change below about -50%; inconclusive means mostly about -30% to -49%; further: on the % scale 0 is the no-effect control and ±100 the full control effect
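Secreted IL-1B measured by AlphaLISA bead assay after 16 h compound exposure of THP-1 cells; compounds (final up to 57.5 uM) added 1 h before LPS (250 ng/mL) and ATP (1.25 mM) stimulation; lower signal means less secretion.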
TDP1 cell CPT: qHTS for Inhibitors of human tyrosyl-DNA phosphodiesterase 1 (TDP1): qHTS in cells in presence of CPT. AID 686979, 2013. Potency, µM (titrated, usually from 46.2 µM), without a hit: top-dose activity change, negative = growth inhibition, most hits filed as inhibitors. 420,000 compounds, 12% hits. chicken DT40 Tdp1-/-;hTDP1 cells + 20 nM CPT, ATP luminescence, 48 h; further: potency means the concentration at half of the fitted maximal effect; on the % scale 0 is the no-effect control and ±100 the full control effect; nearly all actives have a fitted effect of over 55% in size
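Chicken DT40 Tdp1-/- cells stably complemented with human TDP1 were seeded at 400 cells/well in medium containing 20 nM camptothecin, exposed to pin-transferred compounds, and grown at 37 °C for at least 48 hr. Viability was read as ATP luminescence.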
DT40 TDP1 no CPT: qHTS for Inhibitors of human tyrosyl-DNA phosphodiesterase 1 (TDP1): qHTS in cells in absence of CPT; DT40 Tdp1-/- hTDP1 cells, no CPT, ATP luminescence, 48 h; Potency, µM (top dose mostly 46.2 µM), for inactives: at the highest dose activity change, negative = growth inhibition, most hits filed as inhibitors; 420,000 compounds, 15% hits; further: potency means the concentration at half of the fitted maximal effect; on the % scale 0 is the no-effect control and ±100 the full control effect; nearly all actives have a fitted effect of over 55% in size
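Cells were dispensed at 400 per well, compounds added by pin tool, plates incubated ≥48 hr at 37 °C, then CellTiter-Glo added for 30 min at room temperature before luminescence reading. Line: DT40 Tdp1-/- complemented with hTDP1; camptothecin omitted.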
HepG2 viability: qHTS for Inhibitors of TGF-b: Cytotox Counterscreen; HepG2 CAGA-GFP viability, ATP luminescence, 18 h; Potency, µM (top dose mostly 46.1 µM), for the others: at the highest dose activity change, negative = cytotoxicity, hits mostly cytotoxic; 410,000 compounds, 0.76% hits; AID 588856, 2011; further: potency means the concentration at half of the fitted maximal effect
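CellTiter-Glo luminescence gave cytotoxicity after 18 hours at 37 degrees C. The cells were HepG2 CAGA-GFP in 1% FBS DMEM, stimulated with 500 pg/mL TGF-beta after compound addition. %Activity was normalised to no-cell wells (complete cell-killing) and DMSO (no toxicity), and curves were fitted and classified.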
* marks the source's active call; other numbers are inactive results; ! = repeats disagree; [ ] = dose if it differs, or a comment. Shown are actives, neighbours in structure and some others; about 19% of the full set was active somewhere. Unless noted, the call rests on the fitted dose curve; in most records, active means well fitted curve in the direction sought with a large enough effect; inconclusive means small, poorly fitted or top-dose-only effect, or another doubt; inactive means no such curve, though single readings can be large; an effect the other way counts as inactive or inconclusive.

Screening COc1cc(/C=N/NC(=O)c2cccc(S(=O)(=O)N3CCOCC3)c2)cc(OC)c1O returned TDP1 inh 0%, TGFb SMAD3 inh 5%, IL-1B inflam inh 8, TDP1 cell CPT -24%, DT40 TDP1 no CPT -10% and HepG2 viability -8%.
For COC(=O)c1ccc(OCC2c3cc(OC)c(OC)cc3CCN2C(=O)C2CC2)cc1 (stereo not given) the results were TDP1 inh 4%, TGFb SMAD3 inh 0%, IL-1B inflam inh inconclusive, TDP1 cell CPT inconclusive, DT40 TDP1 no CPT inconclusive and HepG2 viability -18%.
`CCNc1ncc2nc(-c3cc(F)cc(F)c3)c(=O)n(-c3ccc(OC)cc3)c2n1` gave TDP1 cell CPT 7% and DT40 TDP1 no CPT -8%.
CCC(=O)c1ccc(OCC(=O)c2ccc3c(c2)NC(=O)CO3)cc1 was read as TDP1 inh 0%, TGFb SMAD3 inh 2%, IL-1B inflam inh -2, TDP1 cell CPT -15%, DT40 TDP1 no CPT -21% and HepG2 viability 2%.
Screening Cc1nc(N2CCN(c3ccccc3O)CC2)c2c(-c3ccccc3)csc2n1 returned TDP1 inh -13%, TGFb SMAD3 inh -4%, IL-1B inflam inh -62*, TDP1 cell CPT inconclusive, DT40 TDP1 no CPT 16µM* and HepG2 viability -1%.
For CC(Nc1nc(Nc2ccc(F)cc2)nc(SCC(N)=O)n1)c1ccccc1 (stereo not given) the results were TGFb SMAD3 inh 14%, IL-1B inflam inh -60*, TDP1 cell CPT 13%, DT40 TDP1 no CPT -27% and HepG2 viability -30%.
For Nc1ccc(-c2ncc(-c3ccccc3)o2)cc1 the results were TGFb SMAD3 inh inconclusive, IL-1B inflam inh -59*, TDP1 cell CPT -1%, DT40 TDP1 no CPT inconclusive and HepG2 viability -41%.
c1ccc(COc2ccc(OCCN3CCCC3)cc2)cc1 was read as TDP1 inh 5%, TGFb SMAD3 inh 0%, IL-1B inflam inh -15, TDP1 cell CPT inconclusive, DT40 TDP1 no CPT inconclusive and HepG2 viability -21%.
Cc1ccc(S(=O)Cc2ccc(C(=O)NCc3ccc(OC(C)C)cc3)o2)cc1 (stereo not given) was read as TDP1 inh 5%, TGFb SMAD3 inh -23%, TDP1 cell CPT inconclusive, DT40 TDP1 no CPT inconclusive and HepG2 viability -16%.
`COc1cccc(NC(=O)CCCCCn2nnc3ccccc3c2=O)c1` gave TGFb SMAD3 inh 1%, IL-1B inflam inh 49, TDP1 cell CPT -8%, DT40 TDP1 no CPT -14% and HepG2 viability 2%.
`COc1ccc(C2CC(=O)c3c(O)cc(O[C@H]4OC(COC5OC(C)C(O)C(O)[C@@H]5O)C(O)C(O)C4O)cc3O2)cc1O` (stereo not given in full) gave TDP1 inh 2%, TDP1 cell CPT 15% and DT40 TDP1 no CPT 1%.
Screening COc1cc(NC(=O)c2cc(-c3ccccc3)on2)cc(OC)c1OC returned TGFb SMAD3 inh 4%, IL-1B inflam inh -14, TDP1 cell CPT inconclusive, DT40 TDP1 no CPT 13µM* and HepG2 viability -18%.
COc1cc(/C=C/c2ccc3c(Br)cc(Br)c(O)c3n2)ccc1O was read as TDP1 inh 11%, TGFb SMAD3 inh inconclusive, IL-1B inflam inh 25, TDP1 cell CPT 3.3µM*, DT40 TDP1 no CPT 5.2µM* and HepG2 viability -45%.
Screening CC(=O)OC1CC(C)OC(C)O1 (stereo not given) returned TDP1 inh 5%.
